Results on 13 compounds are retold here after PubChem BioAssay (Tox21).

Unmarked numbers belong to inactive results. Results filed as inconclusive are left out. Active and inactive are the calls of the source. Unless noted, the call rests on the fitted dose curve; in most records, active means well fitted curve in the direction sought with a large enough effect in the repeat runs; inconclusive means weak or mixed curves; inactive means no such curve, though single readings can be large; an effect the other way counts as inactive or inconclusive.

Assay [1] is described as follows: qHTS assay to test for compound auto fluorescence at 535 nm (green) in HEK293 cells (AID 720680). On the technique in general: qHTS replaces the single test concentration by a dilution series.
Assay [2] is described as follows: qHTS assay to test for compound auto fluorescence at 460 nm (blue) in HEK293 cell free culture (AID 720681). An outline of the steps:
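Compounds were added to cell-free DMEM with 10% FBS and fluorescence read directly. The blue channel used 405 nm excitation and 460 nm emission, with triamterene as the reference fluorophore.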

Assay [3] can be described thus: qHTS assay to test for compound auto fluorescence at 535 nm (green) in HEK293 cell free culture (AID 720682). The essentials:
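Using fluorescein as calibrant, autofluorescence was quantified at 485/535 nm in cell-free DMEM containing 10% FBS after pintool addition of compound or vehicle.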

Assay [4] can be described thus: qHTS assay to test for compound auto fluorescence at 590 nm (red) in HEK293 cell free culture (AID 720683). The essentials:
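Cell-free wells of DMEM with 10% FBS received compound, and intrinsic fluorescence was read at excitation/emission 540/590 nm. Values expressed as equivalence to Rose Bengal sodium.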

A short description of assay [5]: qHTS assay to test for compound auto fluorescence at 590 nm (red) in HepG2 cell free culture (AID 720684). The essentials: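 Compound was pinned into wells holding MEM with 10% FBS and no cells, and red fluorescence was read at Ex/Em 540/590 nm. Signal is expressed as auto fluorescence equivalency relative to Rose Bengal sodium.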
Assay [6] is described as follows: qHTS assay to test for compound auto fluorescence at 460 nm (blue) in HepG2 cell free culture (AID 720685). An outline of the steps:
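Compound (23 nL) or DMSO pinned into cell-free MEM with 10% FBS; blue fluorescence read at 405/460 nm excitation/emission, expressed as auto-fluorescence equivalency to triamterene.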

The nature of assay [7]: qHTS assay to test for compound auto fluorescence at 535 nm (green) in HepG2 cell free culture (AID 720686).
The nature of assay [8]: qHTS assay to test for compound auto fluorescence at 460 nm (blue) in HepG2 cells (AID 720687). An outline of the steps:
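HepG2 cells in MEM with 10% FBS, attached overnight at 37 C, were exposed to compound or DMSO for 1 hr at 37 C, 5% CO2. Blue fluorescence was read at 405/460 nm, with triamterene as reference fluorophore.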

Assay [9] concerns the target Glucocorticoid receptor (Homo sapiens) (UniProt P04150). Nature of the assay: qHTS assay to identify small molecule agonists of the glucocorticoid receptor (GR) signaling pathway (AID 720691; active means well fitted activation curve with a large enough effect in the signal ratio in the repeat runs, not every such curve was filed as active; the % refers to the signal ratio). The essentials:
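Reporter read-out: fluorescence intensity following 2 h room-temperature LiveBLAzer B/G FRET substrate loading. Prior step: GR-bla HeLa cells held 4 h, then treated 18 h at 37 C.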

Assay [10] has the same target. As to the kind of experiment: qHTS assay to identify small molecule antagonists of the glucocorticoid receptor (GR) signaling pathway (AID 720692; active means well fitted inhibition curve with a large enough effect in the signal ratio in the repeat runs, not every such curve was filed as active; the % refers to the signal ratio). An outline of the steps:
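Dexamethasone (5 nM final) stimulated a stably integrated GRE-beta-lactamase reporter in HeLa cells during 18 h co-incubation with compounds; signal was quantified as fluorescence intensity of B/G FRET substrate after 2 h.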

A short description of assay [11]: qHTS assay to identify small molecule antagonists of the glucocorticoid receptor (GR) signaling pathway - cell viability counter screen (AID 720693). Further: nearly all actives have a fitted effect of over 55% in size.
Assay [12] in a line: qHTS assay for identifying genotoxic compounds that show differential cytotoxicity against isogenic chicken DT40 cell lines with known DNA damage response pathways - wild type cell line (AID 743012). Further: nearly all actives have a fitted effect of over 60% in size. Further: potency means the concentration at half of the fitted maximal effect. An outline of the steps:
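Using parental DT40 (300 cells/well), compounds delivered in DMSO incubate 40 h at 37 C/5% CO2. CellTiter-Glo reagent then stands 30 min at room temperature, and luminescence gives cell viability.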

The nature of assay [13]: qHTS assay for identifying genotoxic compounds that show differential cytotoxicity against isogenic chicken DT40 cell lines with known DNA damage response pathways - Rev3 mutant cell line (AID 743014). Further: nearly all actives have a fitted effect of over 55% in size. Further: potency means the concentration at half of the fitted maximal effect.
Assay [14] can be described thus: qHTS assay for identifying genotoxic compounds that show differential cytotoxicity against isogenic chicken DT40 cell lines with known DNA damage response pathways - Rad54/Ku70 mutant cell line (AID 743015). Further: nearly all actives have a fitted effect of over 60% in size. Further: potency means the concentration at half of the fitted maximal effect.
The nature of assay [15]: qHTS assay to identify small molecule antagonists of the androgen receptor (AR) signaling pathway - cell viability counter screen (AID 743033; further: nearly all actives have a fitted effect of over 45% in size).
Assay [16] can be described thus: qHTS assay to identify small molecule antagonists of the androgen receptor (AR) signaling pathway using the MDA cell line - cell viability counter screen (AID 743041; further: nearly all actives have a fitted effect of over 45% in size; further: potency means the concentration at half of the fitted maximal effect). The essentials:
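MDA-kb2 AR-luc cells (MMTV-luciferase, AR/GR responsive) treated with compounds plus R1881 agonist for 16 h at 37C. CellTiter-Fluor added at 15.5 h; fluorescence read after 30 min in the same wells.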

The nature of assay [17]: qHTS assay to identify small molecule antagonists of the thyroid receptor (TR) signaling pathway - cell viability counter screen (AID 743064). Further: nearly all actives have a fitted effect of over 50% in size. Further: potency means the concentration at half of the fitted maximal effect. An outline of the steps: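 Counter screen for cytotoxicity: compound plus T3 (1 nM final) on GH3.TRE-Luc cells, 23.5 h at 37 °C, then fluorescence viability readout with CellTiter-Fluor.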
Assay [18] has as its target Androgen receptor (Homo sapiens) (UniProt P10275). As to the kind of experiment: qHTS assay to identify small molecule agonists of the androgen receptor (AR) signaling pathway (AID 743036; active means well fitted activation curve with a large enough effect in the signal ratio in the repeat runs, with a control signal flat, not every such curve was filed as active; the % refers to the signal ratio). The essentials: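 In this Tox21 qHTS, 2,000 HEK293 AR-bla cells per well were incubated with compounds for 16 h at 37C and 5% CO2. Fluorescence intensity was recorded 2 h after adding LiveBLAzer B/G FRET substrate at room temperature.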

Assay [19] has the same target. As to the kind of experiment: qHTS assay to identify small molecule agonists of the androgen receptor (AR) signaling pathway using the MDA cell line (AID 743040; further: nearly all actives have a fitted effect of over 20% in size). The essentials: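 MDA-kb2 breast carcinoma cells carrying MMTV-luciferase (responsive to AR and GR), plated 5 h then treated 16 h with compounds at 37C, 0% CO2. Read-out was ONE-Glo luminescence after 30 min at room temperature.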

The target is the same in assay [20]. As to the kind of experiment: qHTS assay to identify small molecule antagonists of the androgen receptor (AR) signaling pathway using the MDA cell line (AID 743042; further: nearly all actives have a fitted effect of over 55% in size). The essentials: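 MDA-kb2 breast carcinoma cells carrying MMTV-luciferase (AR/GR responsive) were co-treated with compounds and the agonist R1881 for 16 h at 37C. Inhibition read as ONE-Glo luminescence; CellTiter-Fluor fluorescence measured in parallel for cytotoxicity.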
On the % scale 0 is the no-effect control and ±100 the full control effect.

Chain of Androgen receptor (Homo sapiens) (P10275 whole entry, looked up): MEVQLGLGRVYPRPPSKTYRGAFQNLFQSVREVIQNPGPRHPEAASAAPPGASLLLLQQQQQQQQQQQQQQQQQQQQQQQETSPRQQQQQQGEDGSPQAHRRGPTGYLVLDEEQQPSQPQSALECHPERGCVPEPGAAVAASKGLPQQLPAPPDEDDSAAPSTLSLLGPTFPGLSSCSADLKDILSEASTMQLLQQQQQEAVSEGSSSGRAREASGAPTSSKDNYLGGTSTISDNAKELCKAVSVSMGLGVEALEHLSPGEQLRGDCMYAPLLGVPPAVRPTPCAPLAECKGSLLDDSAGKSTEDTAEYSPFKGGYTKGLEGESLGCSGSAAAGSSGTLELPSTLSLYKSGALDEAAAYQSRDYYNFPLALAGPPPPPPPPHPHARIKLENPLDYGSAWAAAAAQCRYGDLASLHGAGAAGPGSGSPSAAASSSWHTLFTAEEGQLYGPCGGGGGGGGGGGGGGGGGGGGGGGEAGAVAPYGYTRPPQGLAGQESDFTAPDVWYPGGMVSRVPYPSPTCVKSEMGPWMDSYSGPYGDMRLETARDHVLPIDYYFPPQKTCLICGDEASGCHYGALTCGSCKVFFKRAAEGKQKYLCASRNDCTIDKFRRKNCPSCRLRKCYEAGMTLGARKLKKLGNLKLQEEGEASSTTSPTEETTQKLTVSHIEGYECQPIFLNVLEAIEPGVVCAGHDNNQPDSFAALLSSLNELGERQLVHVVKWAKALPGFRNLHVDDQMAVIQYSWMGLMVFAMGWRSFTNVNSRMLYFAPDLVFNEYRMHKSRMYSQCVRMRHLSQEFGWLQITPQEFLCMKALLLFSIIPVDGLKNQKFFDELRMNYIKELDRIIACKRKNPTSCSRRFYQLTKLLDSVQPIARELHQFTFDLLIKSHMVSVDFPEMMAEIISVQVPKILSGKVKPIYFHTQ
Chain of Glucocorticoid receptor (Homo sapiens) (P04150 whole entry, looked up): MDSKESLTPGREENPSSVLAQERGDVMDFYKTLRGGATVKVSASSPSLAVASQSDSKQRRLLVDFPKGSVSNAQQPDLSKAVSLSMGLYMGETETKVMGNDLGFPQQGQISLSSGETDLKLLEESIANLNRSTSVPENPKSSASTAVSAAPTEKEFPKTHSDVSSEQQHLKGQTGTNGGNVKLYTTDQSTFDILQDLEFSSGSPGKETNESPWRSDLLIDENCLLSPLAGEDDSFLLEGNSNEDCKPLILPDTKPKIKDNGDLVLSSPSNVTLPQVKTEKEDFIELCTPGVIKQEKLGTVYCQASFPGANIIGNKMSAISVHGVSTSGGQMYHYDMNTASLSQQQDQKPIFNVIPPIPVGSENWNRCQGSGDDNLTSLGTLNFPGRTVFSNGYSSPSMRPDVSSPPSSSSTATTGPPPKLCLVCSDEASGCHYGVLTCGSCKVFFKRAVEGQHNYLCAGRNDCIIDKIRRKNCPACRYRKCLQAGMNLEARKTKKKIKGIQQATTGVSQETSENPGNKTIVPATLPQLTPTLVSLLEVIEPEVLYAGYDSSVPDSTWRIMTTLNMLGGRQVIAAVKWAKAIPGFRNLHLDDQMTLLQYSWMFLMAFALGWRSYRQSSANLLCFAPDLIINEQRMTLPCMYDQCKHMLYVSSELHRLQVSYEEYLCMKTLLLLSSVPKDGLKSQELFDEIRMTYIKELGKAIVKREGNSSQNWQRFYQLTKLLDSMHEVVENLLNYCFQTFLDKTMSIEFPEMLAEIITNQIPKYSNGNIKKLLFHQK

As to `[O]=[Bi]`, in [1], the fluorescence, % of fluorescein was -0.0925% [at 3.72 µM]. The fluorescence, % of fluorescent control in [2] was -0.0523% [at 3.72 µM]; in [4], -0.241% [at 3.72 µM]; in assay [6] it was -0.119% [at 3.72 µM]; in [8], -0.0256% [at 3.72 µM]. For the same compound, the activity change in assay [3] is -0.0025% [at 3.72 µM]. The fluorescence, % of Rose Bengal in assay [5] is -0.0278% [at 3.72 µM]. The fluorescence, % of fluorescein control in [7] is -0.0086% [at 3.72 µM]. Besides, in [9], the activation is 0.026% [at 6.9 µM]. Besides, the activity change, negative = inhibition in assay [10] was -10.6% [at 7.04 µM]. Besides, the viability change, negative = cytotoxic in assay [11] was -0.0549% [at 7.04 µM]. For the same compound, the activity change, negative = cytotoxicity in assay [12] was -3.35% [at 8.52 µM]; in assay [14], 2.55% [at 8.55 µM]; in [15], -10.1% [at 7.04 µM]. The activity, negative = cytotoxicity in [13] was 0.555% [at 8.53 µM].
As for `CC1=C(C=O)C(C)(C)CCC1`, the result in assay [1], in assay [3], in assay [4], in assay [5] and in assay [7] was inactive. In addition, the Potency entry in assay [2], in assay [6], in assay [8], in [9], in assay [10] and in assay [11] was “inactive” each time. Besides, the Potency entry in assay [12], in assay [13], in [14], in assay [15], in assay [16] and in assay [17] was “inactive” throughout.
For the compound `CC(C)c1nnc2ccc(-c3ocnc3-c3cc(F)ccc3F)cn12`, the compound was called inactive in assay [1], in assay [3], in assay [4], in assay [5] and in [7]. Also, the Potency result in assay [2], in [6], in assay [8], in [9], in assay [10] and in assay [11] was “inactive” throughout. For the same compound, the Potency entry in assay [16] and in assay [17] was “inactive” each time. The results for the Potency in assay [12], in [13] and in assay [14] were 27.3 µM (active), 21.7 µM (active) and 27.3 µM (active), respectively.
For `CCCCCCOC(=O)CCCCCCCC(=O)OCCCCCC`, the compound was classed as inactive in [1], in assay [3], in [4], in assay [5] and in [7]. In addition, the Potency entry in assay [2], in [6], in assay [8], in assay [9], in assay [10] and in assay [11] was “inactive” each time. Further, the Potency result in assay [12], in assay [13], in [14], in [15], in [16] and in assay [17] was “inactive” in each case.
With `CCCOCCOCCO`, the result in assay [1], in assay [3], in assay [4], in assay [5] and in assay [7] was inactive. Further, the Potency entry in [2], in [6], in assay [8], in assay [9], in assay [10] and in assay [11] was “inactive” each time. The Potency result in assay [12], in assay [13], in [14], in [15], in [16] and in assay [17] was “inactive” each time.
For the compound `CCCCCCCCCOC(C)=O`, the outcome in assay [1], in [3], in [4], in assay [5] and in [7] was inactive. Also, the Potency entry in assay [2], in [6], in [8], in assay [9], in [10] and in [11] was “inactive” in each case. Further, the Potency result in assay [12], in assay [13], in [15] and in [17] was “inactive” each time.
For `COc1ccccc1N=Nc1c(S(=O)(=O)O)cc2cc(S(=O)(=O)O)cc(NC(C)=O)c2c1O`, the outcome in [1], in assay [3], in [4], in assay [5] and in [7] was inactive. For the same compound, the Potency result in assay [2], in assay [6], in assay [8], in assay [9], in [10] and in assay [11] was “inactive” in each case. Further, the Potency entry in assay [15] is “inactive”. The Potency in [12] is 28.8 µM (active); in assay [13], 18.2 µM (active); in assay [14] it was 14.4 µM (active); in [16], 45.7 µM (active).
`Cc1occc1C(=O)Nc1ccc(C(=O)N2CCC(F)(F)/C(=C\C(=O)N3CCC(N4CCCCC4)CC3)c3ccccc32)cc1`: the compound was classed as inactive in assay [1], in assay [3], in assay [4], in assay [5] and in [7]. The Potency result in assay [2], in [6], in assay [8], in [9], in [10] and in [11] was “inactive” in each case. For the same compound, the Potency entry in assay [12], in [13], in assay [15], in [18], in assay [19] and in assay [16] was “inactive” in each case. In addition, in [20], the Potency entry is “inactive”. Further, the Potency in assay [17] was 17 µM (active).
`O=C(CCCN1CCN(c2ccc(F)cc2)CC1)NC1c2ccccc2CSc2ccccc21` (stereo not given): the compound was classed as inactive in [1], in assay [3], in assay [4], in assay [5] and in [7]. For the same compound, the Potency entry in [2], in assay [6], in [8], in [9], in assay [10] and in assay [11] was “inactive” in each case. The Potency was 13.3 µM (active) in [12], 26.6 µM (active) in [13], 18.8 µM (active) in [14] and 10.6 µM (active) in [17].
Turning to `CC1CC(O)CC(C)(C)C1` (stereo not given), the outcome in [1], in [3], in assay [4], in assay [5] and in [7] was inactive. Besides, the Potency result in [2], in assay [6], in [8], in assay [9], in [10] and in assay [11] was “inactive” each time. The Potency entry in assay [12], in assay [13], in [14], in assay [15], in assay [16] and in assay [17] was “inactive” each time.
`O=C(CCCCCCCCC#CI)Oc1ccccc1`: the result in assay [1], in [3], in [4], in assay [5] and in assay [7] was inactive. The Potency result in assay [2], in assay [6], in assay [8], in assay [9], in assay [10] and in assay [11] was “inactive” throughout. Besides, the Potency result in assay [12], in [13], in assay [15], in assay [18], in [19] and in [20] was “inactive” throughout.
Turning to `OCC1CC=CCC1` (stereo not given), the call in assay [1], in assay [3], in assay [4], in [5] and in [7] was inactive. For the same compound, the Potency result in [2], in assay [6], in assay [8], in assay [9], in [11] and in [12] was “inactive” each time. The Potency result in assay [13], in [14], in assay [15], in assay [19], in assay [16] and in assay [20] was “inactive” each time.
With `COCCOC`, the compound was classed as inactive in assay [1], in assay [3], in [4], in [5] and in assay [7]. In addition, the Potency result in assay [2], in assay [6], in assay [8], in assay [9], in assay [10] and in assay [11] was “inactive” throughout. Moreover, in assay [15], the Potency result is “inactive”.
